# From PubChem BioAssay
# In the library only some 1.6% were active in any assay of this set; here they are far more common.
# KCNQ2 pot: potentiators of rat KCNQ2 potassium channel; Potassium voltage-gated channel subfamily KQT member 2 (Rattus norvegicus), O88943; CHO-K1 KCNQ2, FluxOR thallium flux fluorescence; active compounds read high; B-score at 10 µM; 310,000 tested, 0.54% active;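 active = fluorescence ratio B-score at least 3 SD of library B-scores, with initial fluorescence B-score within 3 of them, cut at about 5.3 in these data; same plate scores as AID 2156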;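 note: B-score of peak minus minimum over baseline fluorescence ratio after K+ and Tl+ stimulus; positive B-score means potentiation of KCNQ2 with more thallium influx and brighter signal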
# KCNQ2 block: rat KCNQ2 potassium channel inhibitors, primary screen, cell-based, CHO-K1, FluxOR thallium flux, B-score; Potassium voltage-gated channel subfamily KQT member 2 (Rattus norvegicus), O88943; 20 min; active compounds read low; B-score at 10 µM; 310,000 tested, 1.1% active;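 active = fluorescence ratio B-score at most minus 3 library SDs, with starting brightness B-score within 2 library SDs, cut at about -5.5 in these data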
# Kir21 confirm: mouse Kir2.1 channel blockers, retest, confirmation, cell-based, FluxOR thallium flux, duplicate. shares compounds with KCNQ2 pot. Kir2.1-expressing cells, FluxOR thallium flux fluorescence; active compounds read low. Tl flux remaining, % of negative control (active compounds read low), % at 10 µM. 2,300 tested, 41% active;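 active = Primary-screen hit whose thallium flux fell at least 3 control SD below untreated wells in both duplicates, with normal baseline fluorescence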
# HEK293 Tl flux: counter-screen for Kir2.1 inhibitors: effect in parental HEK293 cells. FluxOR thallium flux fluorescence; 0% = unstimulated blank wells. 2,300 tested, 19% active. AID 2105. FluxOR signal as % of negative control (100 = no effect), % at 10 µM. shares compounds with KCNQ2 pot;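 active = dye signal at least 3 control SD above or below untreated wells in both duplicates, raw fluorescence within 3, either direction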;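 note: percent is based on the flux ratio of peak minus minimum fluorescence over baseline F0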
# CHO-K1 ctr: nonspecific thallium flux increase in parental CHO-K1, confirmation, counter-screen for KCNQ2 potentiator project, cell-based, FluxOR thallium flux, duplicate | shares compounds with KCNQ2 pot | parental CHO-K1 cells, FluxOR thallium flux fluorescence; zero = vehicle mean+3SD, 100% = vehicle-minus-blank window | activity increase over 3SD of controls, % at 10 µM | 1,200 tested, 43% active;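 active = signal rise of at least 3 SD above the untreated control mean, in both duplicate wells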;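 note: counter screen of KCNQ2 potentiator hits so any rise reflects channel-independent effects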
# KCNQ1 sel pot: human KCNQ1 channel potentiation off-target, confirmation, selectivity assay for KCNQ2 potentiator project, cell-based, CHO, FluxOR thallium flux | CHO KCNQ1 stable, FluxOR thallium flux fluorescence; beyond 3SD, as % of vehicle-control signal | AID 2283, 2010 | shares compounds with KCNQ2 pot | 1,200 tested, 28% active | activation over 3SD threshold, % at 10 µM;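 active = fluorescence ratio rise of at least 3 SD of vehicle wells above their mean, in both replicate wells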
# Target sequence (P51787 whole entry, looked up): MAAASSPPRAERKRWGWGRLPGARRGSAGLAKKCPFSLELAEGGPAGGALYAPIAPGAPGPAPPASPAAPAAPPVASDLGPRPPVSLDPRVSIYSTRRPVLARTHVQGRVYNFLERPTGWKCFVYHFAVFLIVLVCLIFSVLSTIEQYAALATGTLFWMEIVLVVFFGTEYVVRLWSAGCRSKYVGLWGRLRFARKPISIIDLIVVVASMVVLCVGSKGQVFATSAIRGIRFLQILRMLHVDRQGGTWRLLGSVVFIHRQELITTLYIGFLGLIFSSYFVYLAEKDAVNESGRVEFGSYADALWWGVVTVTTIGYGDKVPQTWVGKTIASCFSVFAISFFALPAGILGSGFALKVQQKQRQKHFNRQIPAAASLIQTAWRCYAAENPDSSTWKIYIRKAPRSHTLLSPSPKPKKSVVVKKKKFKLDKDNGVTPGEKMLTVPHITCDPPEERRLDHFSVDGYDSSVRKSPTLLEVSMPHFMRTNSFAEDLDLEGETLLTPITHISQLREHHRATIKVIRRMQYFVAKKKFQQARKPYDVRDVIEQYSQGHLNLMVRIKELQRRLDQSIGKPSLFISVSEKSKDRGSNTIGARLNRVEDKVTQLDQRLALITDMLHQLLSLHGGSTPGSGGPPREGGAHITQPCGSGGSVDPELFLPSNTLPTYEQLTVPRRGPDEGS
# KCNQ2 pot confirm: rat KCNQ2 channel potentiators, confirmation, cell-based, CHO, FluxOR thallium flux, duplicate; shares compounds with KCNQ2 pot; CHO-KCNQ2 cells, FluxOR thallium flux fluorescence; potentiation, less the hit threshold, % at 10 µM; 1,200 tested, 68% active;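 active = fluorescence ratio rising 3 SD or more over the vehicle control mean in both replicates, plus primary screen hit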;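 note: peak minus minimum thallium fluorescence divided by baseline after K/Tl stimulus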
# Kir2-1 sel: mouse Kir2.1 channel activation off-target, confirmation, selectivity assay for KCNQ2 potentiator project, cell-based, HEK293, FluxOR thallium flux; shares compounds with KCNQ2 pot; HEK293 Kir2.1, FluxOR thallium flux fluorescence; activity over 3SD threshold, % at 10 µM; 1,200 tested, 2% active;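 active = fluorescence ratio rise of at least 3 SD above the vehicle-control mean, seen in both replicates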
# KCNQ2 W236L pot: potentiators of retigabine-insensitive KCNQ2 W236L, mechanism study for KCNQ2 potentiator project, cell-based, rat KCNQ2 W236L, CHO, automated patch clamp. shares compounds with KCNQ2 pot. automated patch clamp current. current increase over 3SD of negative controls (%), active compounds read high, % at 25 µM. 940 tested, 10% active. AID 2558, 2010;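 active = current increase at least 3 SD of the untreated controls above them in both duplicate recordings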
# Hits are given with their value; i = inactive; nt = no result given.
SMILES,KCNQ2 pot,KCNQ2 block,Kir21 confirm,HEK293 Tl flux,others
Cc1nnc(C)n1/N=C/c1cc(Br)cc(Br)c1O,11,i,i,i,CHO-K1 ctr=i;KCNQ1 sel pot=41;KCNQ2 pot confirm=17;Kir2-1 sel=i;KCNQ2 W236L pot=i
CC(C)CN1C(=O)/C(=C/c2cccs2)NC1=S,12.4,i,i,321.5%,CHO-K1 ctr=i;KCNQ1 sel pot=i;KCNQ2 pot confirm=56.9;Kir2-1 sel=i;KCNQ2 W236L pot=i
Cc1ccc(-c2nnc(-c3ccccc3)c(-c3ccccc3)n2)cc1,nt,i,nt,nt,
COc1ccc(C(=O)COC(=O)c2nn(C)cc2Cl)cc1,nt,i,nt,nt,
O=C(CSc1nc(-c2ccco2)cc(C(F)(F)F)n1)N1CCN(c2cccc(Cl)c2)CC1,7.9,i,i,76%,CHO-K1 ctr=15;KCNQ1 sel pot=60;KCNQ2 pot confirm=i;Kir2-1 sel=i
O=C(COc1cccc(NC(=O)c2cccc([N+](=O)[O-])c2)c1)c1ccc(Br)cc1,8.9,i,i,i,CHO-K1 ctr=3.8;KCNQ1 sel pot=i;KCNQ2 pot confirm=12;Kir2-1 sel=i;KCNQ2 W236L pot=i
Nc1ccc(-c2nc3c(ccc4ccccc43)[nH]2)cc1,i,i,nt,nt,
Cc1c(Cl)c([N+](=O)[O-])nn1CC(=O)N1CCN(Cc2ccccc2)CC1,nt,i,nt,nt,
CC1=NN(C(N)=S)C(=O)C1N=Nc1ccccc1Cl (centres undefined),nt,i,nt,nt,
O=C(NCCc1ccc(Cl)cc1)C1(c2ccccc2)CC1,nt,i,34%,i,
COc1ccc(S(=O)(=O)N2CCN(Cc3ccc(Cl)cc3)CC2)cc1,nt,i,nt,nt,
CCOc1ccc(OCCC(=O)N(CCCOC)c2c(N)n(Cc3ccccc3)c(=O)[nH]c2=O)cc1,i,i,nt,nt,
CC1(C(=O)NCCCN2CCOCC2)Oc2cccnc2NC1=O (centres undefined),nt,i,nt,nt,
O=C(NCc1cc(F)ccc1F)C1CCC(=O)N(C2CCCCCC2)C1 (centres undefined),i,i,nt,nt,
CCNS(=O)(=O)c1ccc(CCC(=O)NCc2ccc3c(c2)OCO3)cc1,i,i,nt,nt,
O=C(NC(=S)Nc1ccccc1F)c1ccc(Br)o1,16,i,i,i,CHO-K1 ctr=57;KCNQ1 sel pot=i;KCNQ2 pot confirm=67;Kir2-1 sel=i;KCNQ2 W236L pot=i
O=C(NCC(c1ccco1)N1CCN(c2ccccc2F)CC1)c1ccco1 (centres undefined),nt,i,nt,nt,
S=C(NCc1ccco1)NC1CCCc2ccccc21 (centres undefined),nt,i,nt,nt,
CCC1c2ccc(C)n2CCN1C(=O)Nc1ccccc1C(=O)OC (centres undefined),nt,i,nt,nt,
Cc1ccc(NC(=S)N2CCCC2)cc1Cl,nt,i,nt,nt,
O=C(/C=C/c1ccccc1)NCC(=O)N/N=C/c1cccs1,nt,i,nt,nt,
CC(=O)N1CC=CC1(CC(C)C)C(=O)NCCc1c[nH]c2ccccc12 (centres undefined),i,i,nt,nt,
CC(C)(C)c1nn(-c2ccccc2)c2nc(Cl)c(C=O)cc12,nt,i,nt,nt,
O=C(Oc1c(Cl)cc(Cl)c2cccnc12)c1cccs1,11,i,i,i,CHO-K1 ctr=i;KCNQ1 sel pot=i;KCNQ2 pot confirm=i;Kir2-1 sel=i
O=S(=O)(NC(=S)c1ccccc1)c1ccc(F)cc1,i,i,nt,nt,
SMILES,KCNQ2 pot,KCNQ2 block,Kir21 confirm,HEK293 Tl flux,others
Cc1ccc(C(C)NC(=O)C23CC4CC(CC(C4)C2)C3)cc1 (centres undefined),6,i,i,i,CHO-K1 ctr=i;KCNQ1 sel pot=64.6;KCNQ2 pot confirm=6.5;Kir2-1 sel=i;KCNQ2 W236L pot=i
COc1ccc2c(c1)CCCN2C(N)=O,nt,i,nt,nt,
CCCCC(Sc1nc(C)c(Cc2ccccc2)c(=O)[nH]1)C(=O)O (centres undefined),nt,i,nt,nt,
O=c1c2c3c(sc2nc(NCCOCCO)n1Cc1ccco1)CCCCC3,5.57,i,i,i,CHO-K1 ctr=i;KCNQ1 sel pot=37.8;KCNQ2 pot confirm=i;Kir2-1 sel=i;KCNQ2 W236L pot=6.1%
CCSc1nc2c(sc3ccccc32)c(=O)n1C(C)C,6,i,i,244%,CHO-K1 ctr=29;KCNQ1 sel pot=1.2;KCNQ2 pot confirm=25;Kir2-1 sel=i;KCNQ2 W236L pot=i
CCOC(=O)CSc1nnc(-c2ccco2)n1-c1ccccc1,nt,i,nt,nt,
CC(C)(C)c1ccc(OCC(=O)Nc2ccncc2)c(Br)c1,5.57,i,i,i,CHO-K1 ctr=i;KCNQ1 sel pot=i;KCNQ2 pot confirm=i;Kir2-1 sel=i;KCNQ2 W236L pot=i
Cc1cc(C)n(CC(=O)N/N=C/c2cc([N+](=O)[O-])ccc2O)n1,i,i,nt,nt,
CC(C)(C)c1nc2ccc(NS(=O)(=O)c3ccc(F)c(F)c3F)cc2[nH]1,i,i,nt,nt,
CN(C)c1ccc(C(=O)Nc2ccc(S(=O)(=O)Nc3nccs3)cc2)cc1,i,i,nt,nt,
CN(/N=C/c1ccc(N(C)C)cc1)C1=NS(=O)(=O)c2ccccc21,nt,i,nt,nt,
N#Cc1ccc(CSc2nnc(Cc3cccs3)n2Cc2ccco2)cc1,nt,i,53%,i,
CC(CC(=O)NCc1ccc(F)cc1)c1ccccc1 (centres undefined),i,i,nt,nt,
COc1cc(C2C(C#N)=C(C)NC(C)=C2C#N)cc(OC)c1OC,i,i,nt,nt,
COc1ccccc1N1CCN(c2nccc(C)n2)CC1,nt,i,nt,nt,
C=CCOc1ccc(CNn2cn[nH]c2=S)cc1,i,i,nt,nt,
COC(=O)c1cc([N+](=O)[O-])c(-n2cncn2)c([N+](=O)[O-])c1,nt,i,73%,i,
O=C(NCCN1CCOCC1)c1ccc(NS(=O)(=O)c2ccccc2)cc1,i,i,nt,nt,
CCCCC1(CO)C(=O)N(c2ccccc2)N(c2ccccc2)C1=O,i,i,nt,nt,
CCN(CC)CC#CCC(O)(c1ccccc1)c1ccccc1,nt,i,nt,nt,
CCN(CC)CCNC(=O)c1ccc(NC(=O)c2ccccc2-c2ccc(C(F)(F)F)cc2)cc1,nt,i,nt,nt,
Cc1ccc(-n2cccc2C(=O)NS(=O)(=O)c2ccc(C)cc2)cc1,i,i,nt,nt,
O=S(=O)(c1ccccc1)N1CCCc2ccccc21,nt,i,64%,i,
CCOC(=O)N1CCN(C(=O)c2ccc3c(=O)n(CCC4=CCCCC4)c(=S)[nH]c3c2)CC1,i,i,nt,nt,
